Assay results from PubChem BioAssay (NCATS).
Inconclusive results are not listed. Unmarked numbers belong to inactive results. Calls of active or inactive are those of the source. Calls follow the shape of the dose curve; as a rule, active = well fitted cell-killing curve with a large enough effect; inconclusive = small, poorly fitted or top-dose-only effect; inactive = flat fitted curve, though single readings scatter.

assay: Cell Viability - LYMP2-010 (AID 981); conditions: LYMP2-010 lymphoblastoid cell viability, qHTS; series mostly up to 92.2 µM; activity, negative = cytotoxicity: at the top concentration; also: nearly all actives have a fitted effect of over 55% in size
From the text: NIH Chemical Genomics Center [NCGC]
NIH Molecular Libraries Screening Centers Network [MLSCN]
National Institutes of Environmental Health Sciences [NIEHS]
National Toxicology Program [NTP]
We have developed a 1536-well cell-based assay for quantitative high throughput screening (qHTS) against a number of cell lines to determine in vitro cytotoxicity of small molecules. This particular assay uses a human lymphoblastoid cell line (LYMP2-010) purchased from Coriell Institute for Medical Research.
NCGC Assay Protocol Summary:
The CellTiter-Glo luminescent cell viability assay (Promega) is a homogeneous method to measure the number of viable cells in culture. The end point readout of this assay is based on quantitation of intracellular ATP, an indicator of metabolic activity, using the luciferase reaction. Luciferase catalyzes the oxidation of beetle Luciferin to oxyluciferin and light in the presence of ATP. The luminescent signal is proportional to amount of ATP present.
Using the CellTiter-Glo luminescent cell viability assay, the amount of cellular ATP was measured in the lymphoblastoid cell line with complete culture medium following compound treatment for 24 hours. The assay was performed in opaque white Kalypsys 1536-well plates. In the screen, tetraoctylammonium bromide was used as positive control. Library compounds were measured for their ability to cause acute toxicity in the cell line, as reflected by a decrease in intracellular ATP levels, in a concentration-dependent manner. […] AC50 values were determined from concentration-response data modeled with the standard Hill equation.
qHTS protocol for CellTiter Glo lymphoblastoid cellular assay
[Step] [Parameter] [Value] [Description]
1. Reagent; 5 uL; 2500 lymphoblastoid cells/well
2. Time; 5 hr; 37 C incubation
4. Controls; 23 nL; Tetraoctylammonium bromide 6.4pM to 92 uM
5. Time; 24 hr; 37 C incubation
6. Reagent; 5 uL; CellTiter Glo reagent
7. Time; 30 min; Room Temperature
8. Detection; Luminescence; Viewlux plate reader
Keywords: cell viability, cytotoxicity, lymphoblastoid cell line, luminescence, NTPHTS, NTPHTS_NCGC, NIEHS, DSSTox, MLSMR, MLSCN, NIH Roadmap, qHTS, NCGC
% is scaled to controls: 0 for no effect and ±100 for the full control effect; potency is read from the fitted curve at half-maximal effect.

Going from `Cc1c(C(=O)O)cccc1[N+](=O)[O-]` to `O=C(Cl)c1ccccc1[N+](=O)[O-]`, the “activity, negative = cytotoxicity” value falls from -6.89% to -13.7%.

Going from `C=CCCC` to `C=CCCCC`, the “activity, negative = cytotoxicity” value rises from -11.7% to -1.53%.

First: BrC(Br)C(Br)Br
Second: BrC/C=C/CBr
The “activity, negative = cytotoxicity” value of the first is higher: -7.45% for the first, -16.4% for the second.

Going from `O=C(O)c1ccccc1C(=O)O` to `COC(=O)c1ccccc1`, the “activity, negative = cytotoxicity” value rises from -8.61% to -5.77%.

Going from `CCCC(Cl)CCCC(Cl)CCC(Cl)CCC(Cl)CCC(Cl)CCCC(Cl)CCC` (stereo not given) to `CCCCCCCCCCCCOCC1CO1` (stereo not given), the “activity, negative = cytotoxicity” value rises from -9.28% to -7.72%.

Going from `Cc1cccc2ccccc12` to `Cc1ccc2ccccc2c1[N+](=O)[O-]`, the “activity, negative = cytotoxicity” value rises from -13.2% to 1.36%.

Compared with `Cc1ccccc1Br`, `Cc1ccccc1C=O` is higher in “activity, negative = cytotoxicity” value: -10.9% for the first, -5.89% for the second.

First: C=C(C)C(=O)OCCCCCCCCCC
Second: CCCCC(=O)N(C)C
The “activity, negative = cytotoxicity” value of the first is higher: -1.67% for the first, -4.05% for the second.

Compared with `CCC=O`, `CCOC(=O)OCC` is higher in “activity, negative = cytotoxicity” value: -12.1% for the first, -7.76% for the second.

First: CC(=O)CCc1ccccc1
Second: CC/C=C1/OC(=O)c2ccccc21
The “activity, negative = cytotoxicity” value of the first is lower: -25.3% for the first, -13.4% for the second.

First: O=C(O)CN(CC(=O)O)CC(=O)O
Second: COC(=O)CCCC(=O)OC
The “activity, negative = cytotoxicity” value of the first is lower: 5.31% for the first, 5.35% for the second.

First: c1ccc2n[nH]nc2c1
Second: c1ccc2c(c1)ccc1ncccc12
The “activity, negative = cytotoxicity” value of the first is higher: -2.27% for the first, -12.1% for the second.

First: O=[N+]([O-])c1cccc(Cl)c1
Second: Nc1ccc(Cl)cc1[N+](=O)[O-]
The “activity, negative = cytotoxicity” value of the first is lower: -19.8% for the first, -4.97% for the second.

Going from `Nc1cccc2c(=O)[nH][nH]c(=O)c12` to `CCNc1cc(O)ccc1C`, the “activity, negative = cytotoxicity” value falls from -7.53% to -11.4%.

Compared with `CCOc1cc(OCC)c(C(C)=O)cc1OCC`, `C=CCOC(=O)COCCC(C)C` is lower in “activity, negative = cytotoxicity” value: -6.72% for the first, -10.7% for the second.

First: FB(F)F
Second: O=Cc1ccc(Cl)cc1
The “activity, negative = cytotoxicity” value of the first is lower: -19.6% for the first, 3.28% for the second.

First: CC(C)=CCC/C(C)=C/C=O
Second: CN(C)CCCCl
The “activity, negative = cytotoxicity” value of the first is lower: -15.4% for the first, -7.64% for the second.

Compared with `CC(C)N(C)C`, `Cc1ccc(N(C)C)cc1` is higher in “activity, negative = cytotoxicity” value: -15.7% for the first, -2.79% for the second.

Compared with `O=C1CCC(=O)O1`, `O=Cc1ccc(C(=O)O)cc1` is lower in “activity, negative = cytotoxicity” value: -5.07% for the first, -8.86% for the second.

With `OC/C(Br)=C(\Br)CO` the “activity, negative = cytotoxicity” value was -12.9%.

In the case of `CCCCC/C=C/C=C/C=O`, the Potency is reported as 39.8 µM (active).
